For 24 molecules, outcome and AC50 results are on record in PubChem BioAssay (EPA / NIEHS).

Records with an inconclusive call do not appear. Calls of active or inactive are those of the source. How the source made its calls: active means hit-call score of the fitted dose curve at least 0.9, where 1 is the maximum; inconclusive means response in the unintended direction; inactive means score below 0.9.

For orientation: AC50 means the concentration giving half of the maximal activity seen.

Glucocorticoid receptor (Homo sapiens), sequence (P04150 whole entry, looked up): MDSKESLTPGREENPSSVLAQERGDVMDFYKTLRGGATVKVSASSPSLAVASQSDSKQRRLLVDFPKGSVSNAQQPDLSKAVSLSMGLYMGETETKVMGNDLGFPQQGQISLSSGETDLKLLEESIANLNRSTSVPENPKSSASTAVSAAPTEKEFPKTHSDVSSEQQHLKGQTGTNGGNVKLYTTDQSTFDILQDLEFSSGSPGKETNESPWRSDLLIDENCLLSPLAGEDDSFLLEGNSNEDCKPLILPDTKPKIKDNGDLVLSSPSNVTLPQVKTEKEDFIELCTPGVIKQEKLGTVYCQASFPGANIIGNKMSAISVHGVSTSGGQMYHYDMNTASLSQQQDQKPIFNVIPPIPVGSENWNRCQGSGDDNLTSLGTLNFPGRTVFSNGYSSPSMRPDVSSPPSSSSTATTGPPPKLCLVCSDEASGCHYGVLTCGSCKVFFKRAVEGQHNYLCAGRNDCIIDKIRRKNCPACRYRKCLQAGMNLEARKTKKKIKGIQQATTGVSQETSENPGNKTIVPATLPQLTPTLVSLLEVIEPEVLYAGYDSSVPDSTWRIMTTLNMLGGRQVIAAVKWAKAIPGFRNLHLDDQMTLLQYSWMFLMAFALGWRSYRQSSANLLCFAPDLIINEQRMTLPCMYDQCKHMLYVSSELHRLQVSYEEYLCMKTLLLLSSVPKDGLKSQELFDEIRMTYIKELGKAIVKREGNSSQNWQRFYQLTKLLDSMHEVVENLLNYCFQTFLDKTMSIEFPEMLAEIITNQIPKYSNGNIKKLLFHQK
Retinoic acid receptor alpha (Homo sapiens), sequence (P10276 whole entry, looked up): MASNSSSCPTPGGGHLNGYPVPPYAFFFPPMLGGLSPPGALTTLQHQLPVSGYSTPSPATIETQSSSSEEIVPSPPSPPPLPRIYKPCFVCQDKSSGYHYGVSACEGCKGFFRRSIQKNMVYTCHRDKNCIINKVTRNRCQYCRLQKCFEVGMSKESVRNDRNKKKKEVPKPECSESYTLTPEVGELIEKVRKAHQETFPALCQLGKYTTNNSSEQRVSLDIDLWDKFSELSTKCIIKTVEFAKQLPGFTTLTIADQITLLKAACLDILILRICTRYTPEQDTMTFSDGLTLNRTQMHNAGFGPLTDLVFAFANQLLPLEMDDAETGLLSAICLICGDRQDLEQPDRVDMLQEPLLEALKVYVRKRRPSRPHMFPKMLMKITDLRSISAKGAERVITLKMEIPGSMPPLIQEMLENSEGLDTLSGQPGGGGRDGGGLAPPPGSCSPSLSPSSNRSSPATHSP
Nuclear receptor subfamily 1 group I member 2 (Homo sapiens), sequence (O75469 whole entry, looked up): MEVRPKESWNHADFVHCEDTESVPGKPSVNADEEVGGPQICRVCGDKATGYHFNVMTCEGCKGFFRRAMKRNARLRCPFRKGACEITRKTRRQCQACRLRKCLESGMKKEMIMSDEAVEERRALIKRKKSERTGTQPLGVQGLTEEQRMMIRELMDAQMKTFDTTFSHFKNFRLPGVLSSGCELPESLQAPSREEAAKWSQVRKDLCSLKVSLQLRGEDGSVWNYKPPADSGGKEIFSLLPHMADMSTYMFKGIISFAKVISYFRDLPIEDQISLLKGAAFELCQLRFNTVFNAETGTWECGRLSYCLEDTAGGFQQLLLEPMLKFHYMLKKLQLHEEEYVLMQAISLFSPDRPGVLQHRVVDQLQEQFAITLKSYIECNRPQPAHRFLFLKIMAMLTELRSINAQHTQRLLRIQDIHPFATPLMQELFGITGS
Peroxisome proliferator-activated receptor gamma (Homo sapiens), sequence (P37231 whole entry, looked up): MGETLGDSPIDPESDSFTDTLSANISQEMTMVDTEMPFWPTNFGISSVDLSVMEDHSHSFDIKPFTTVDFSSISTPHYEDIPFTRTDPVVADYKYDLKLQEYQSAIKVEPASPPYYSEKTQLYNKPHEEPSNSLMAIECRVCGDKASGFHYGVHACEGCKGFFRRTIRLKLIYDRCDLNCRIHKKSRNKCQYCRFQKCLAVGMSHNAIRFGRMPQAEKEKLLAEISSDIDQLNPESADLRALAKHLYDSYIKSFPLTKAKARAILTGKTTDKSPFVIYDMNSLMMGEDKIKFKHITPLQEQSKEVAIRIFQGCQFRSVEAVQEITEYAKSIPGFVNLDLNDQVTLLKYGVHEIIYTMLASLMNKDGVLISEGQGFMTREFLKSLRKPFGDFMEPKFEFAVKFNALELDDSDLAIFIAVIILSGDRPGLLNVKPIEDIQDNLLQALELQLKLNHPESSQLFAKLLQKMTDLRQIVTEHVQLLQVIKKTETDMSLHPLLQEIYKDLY
human Peroxisome Proliferator-activated Receptor alpha (PPARa), PPARA (gene 5465), sequence (Q07869 whole entry, looked up): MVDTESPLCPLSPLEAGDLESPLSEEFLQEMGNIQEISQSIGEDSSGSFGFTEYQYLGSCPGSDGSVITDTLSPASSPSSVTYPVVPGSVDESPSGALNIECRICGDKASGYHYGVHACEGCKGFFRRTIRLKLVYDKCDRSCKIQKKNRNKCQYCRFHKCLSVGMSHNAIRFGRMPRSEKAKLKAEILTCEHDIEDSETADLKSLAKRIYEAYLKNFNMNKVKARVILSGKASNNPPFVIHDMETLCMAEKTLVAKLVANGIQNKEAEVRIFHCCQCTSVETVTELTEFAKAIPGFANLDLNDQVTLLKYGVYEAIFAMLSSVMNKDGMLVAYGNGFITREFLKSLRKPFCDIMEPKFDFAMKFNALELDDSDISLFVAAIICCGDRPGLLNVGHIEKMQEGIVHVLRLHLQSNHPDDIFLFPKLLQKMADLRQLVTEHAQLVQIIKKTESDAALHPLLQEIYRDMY
PGR (gene 5241), sequence (P06401 whole entry, looked up): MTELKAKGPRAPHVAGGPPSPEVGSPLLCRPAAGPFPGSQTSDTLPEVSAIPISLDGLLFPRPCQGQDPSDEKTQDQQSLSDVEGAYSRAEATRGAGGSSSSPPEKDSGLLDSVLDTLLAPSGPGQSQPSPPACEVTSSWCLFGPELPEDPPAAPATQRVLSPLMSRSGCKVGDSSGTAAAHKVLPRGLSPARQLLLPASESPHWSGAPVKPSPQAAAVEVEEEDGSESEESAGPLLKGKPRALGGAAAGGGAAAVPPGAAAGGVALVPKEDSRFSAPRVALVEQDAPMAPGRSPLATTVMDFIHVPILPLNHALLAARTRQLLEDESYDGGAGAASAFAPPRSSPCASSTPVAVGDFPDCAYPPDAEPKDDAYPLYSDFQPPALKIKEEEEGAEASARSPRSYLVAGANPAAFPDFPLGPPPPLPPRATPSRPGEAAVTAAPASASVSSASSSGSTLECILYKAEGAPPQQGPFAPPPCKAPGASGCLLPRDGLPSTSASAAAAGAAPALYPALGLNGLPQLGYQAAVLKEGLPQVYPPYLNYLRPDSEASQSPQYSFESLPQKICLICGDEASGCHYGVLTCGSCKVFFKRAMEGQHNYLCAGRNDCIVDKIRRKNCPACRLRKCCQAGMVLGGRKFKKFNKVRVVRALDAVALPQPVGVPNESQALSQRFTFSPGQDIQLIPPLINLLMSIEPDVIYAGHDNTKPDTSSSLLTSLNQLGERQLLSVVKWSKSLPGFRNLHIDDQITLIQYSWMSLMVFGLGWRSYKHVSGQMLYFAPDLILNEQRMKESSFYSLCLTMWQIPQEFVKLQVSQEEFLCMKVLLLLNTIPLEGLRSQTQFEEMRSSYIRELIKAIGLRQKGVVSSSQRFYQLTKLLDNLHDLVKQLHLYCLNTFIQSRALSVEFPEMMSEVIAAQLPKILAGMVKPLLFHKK

The first assay deals with human Peroxisome Proliferator-activated Receptor alpha (PPARa), PPARA (gene 5465) (UniProt Q07869). The assay can be described thus: NVS_NR_hPPARa: NovaScreen (NVS) Nuclear Receptor Binding Assay for human Peroxisome Proliferator-activated Receptor alpha (PPARa) (AID 2283359).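 Further: activity means loss of TR-FRET signal versus DMSO baseline.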 In short, it runs like this:
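Cell-free binding assay with extracted human protein, read by TR-FRET 1 h after chemical dosing. Loss of signal relative to DMSO baseline indicates binding. Primary screen used duplicate single concentration (25 uM); actives followed up in concentration series.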
Consider `CCOC(=O)c1ccc(C2CCC(NC[C@H](O)COc3ccc(O)c(NS(C)(=O)=O)c3)CC2)cc1` (some centres undefined), for which the molecule was classed as inactive.

Take `CCCCCCCCCCCCCCCO`: the result was inactive.

Consider `CCc1cc(SCc2sc(-c3ccc(C(F)(F)F)cc3)nc2CN2CCN(c3ccc(OC)cc3)CC2)ccc1OCC(=O)O`, for which the AC50 is 0.00361 µM (active).

Consider `CN(C)c1ccc(Cc2ccc(N(C)C)cc2)cc1`, for which the call was inactive.

For the molecule `Nc1ccc(Nc2ccccc2)cc1`, the AC50 was 46.3 µM (active).

Another assay has as its target PGR (gene 5241) (UniProt P06401). The experiment in a line: NVS_NR_hPR: NovaScreen (NVS) Nuclear Receptor Binding Assay for human Progestron Receptor (PR) (AID 2283360).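 Further: active means loss of bound radioligand signal versus DMSO baseline.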 In short, it runs like this:
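T47D lysate; tritiated or iodinated radioligand; scintillation count at 18 h. DMSO = negative control/baseline. Primary: 25 uM, duplicate. Secondary: concentration series for actives.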
In the case of `CC(C)(O)c1coc(S(=O)(=O)NC(=O)Nc2c3c(cc4c2CCC4)CCC3)c1`, the call was inactive.

`CC(=O)OCCC(C)C`: the outcome was inactive.

`CNCc1ccc(NC(=O)c2c[nH]c3c2C(=O)CCC3)cc1`: the molecule was called inactive.

As for `Cc1c(-c2cccnc2)c2ccccc2n1CCCCC(=O)O`, the call was inactive.

Consider `O=C(OC[C@H]1O[C@@H](OC(=O)c2cc(O)c(O)c(OC(=O)c3cc(O)c(O)c(O)c3)c2)[C@H](OC(=O)c2cc(O)c(O)c(OC(=O)c3cc(O)c(O)c(O)c3)c2)[C@@H](OC(=O)c2cc(O)c(O)c(OC(=O)c3cc(O)c(O)c(O)c3)c2)[C@@H]1OC(=O)c1cc(O)c(O)c(OC(=O)c2cc(O)c(O)c(O)c2)c1)c1cc(O)c(O)c(OC(=O)c2cc(O)c(O)c(O)c2)c1`, for which the AC50 was 6.13 µM (active).

For `O=C(O)c1cc(N=Nc2ccc(S(=O)(=O)Nc3ccccn3)cc2)ccc1O`, the AC50 is 36.5 µM (active).

Take `CCc1cc(SCc2sc(-c3ccc(C(F)(F)F)cc3)nc2CN2CCN(c3ccc(OC)cc3)CC2)ccc1OCC(=O)O`: the molecule was called inactive.

Another assay deals with Retinoic acid receptor alpha (Homo sapiens) (UniProt P10276). The assay can be described thus: NVS_NR_hRARa_Agonist: NovaScreen (NVS) Nuclear Receptor Binding Assay for human Retinoic Acid Alpha Receptor Agonism (RAR) (AID 2283361). In short, it runs like this:
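Cell-free TR-FRET binding read-out with extracted human RARα protein, read 2 h after compound addition. Gain of signal scored against DMSO baseline. Primary screen at a single 25 uM in duplicate; actives then retested in concentration series.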
For `CC(C)CCCCCCCOC(=O)CCCCC(=O)OCCCCCCCC(C)C`, the molecule was classed as inactive.

As to `Cn1c(=O)c2c(ncn2C)n(C)c1=O`, the molecule was called inactive.

For `Clc1nc(Cl)c(Cl)c(Cl)c1Cl`, the molecule was classed as inactive.

The target of another assay is Glucocorticoid receptor (Homo sapiens) (UniProt P04150). The assay can be described thus: NVS_NR_hGR: NovaScreen (NVS) Nuclear Receptor Binding Assay for human Glucocorticoid Receptor (GR) (AID 2283363).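 On AC50: activity is loss of specific radioligand binding signal relative to DMSO.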 In short, it runs like this:
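Cell-free radioligand binding with extracted receptor protein, read by filter-based scintillation counting 16 hours after dosing. Loss of specific signal versus DMSO baseline was scored. Primary screen ran in duplicate at 25 uM; actives were followed up in concentration series.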
As for `CCOC(=O)c1ccc(C2CCC(NC[C@H](O)COc3ccc(O)c(NS(C)(=O)=O)c3)CC2)cc1` (some centres undefined), the result was inactive.

Consider `O=C(OC[C@H]1O[C@@H](OC(=O)c2cc(O)c(O)c(OC(=O)c3cc(O)c(O)c(O)c3)c2)[C@H](OC(=O)c2cc(O)c(O)c(OC(=O)c3cc(O)c(O)c(O)c3)c2)[C@@H](OC(=O)c2cc(O)c(O)c(OC(=O)c3cc(O)c(O)c(O)c3)c2)[C@@H]1OC(=O)c1cc(O)c(O)c(OC(=O)c2cc(O)c(O)c(O)c2)c1)c1cc(O)c(O)c(OC(=O)c2cc(O)c(O)c(O)c2)c1`, for which the AC50 was 0.533 µM (active).

Take `CCc1cc(SCc2sc(-c3ccc(C(F)(F)F)cc3)nc2CN2CCN(c3ccc(OC)cc3)CC2)ccc1OCC(=O)O`: the AC50 is 1.57 µM (active).

On to `Nc1ccc(Nc2ccccc2)cc1`, for which the AC50 is 14.6 µM (active).

The target in a further assay is Nuclear receptor subfamily 1 group I member 2 (Homo sapiens) (UniProt O75469). The assay can be described thus: NVS_NR_hPXR: NovaScreen (NVS) Nuclear Receptor Binding Assay for human Pregnane X Receptor (PXR) (AID 2283365).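 Further: a drop in FRET signal versus DMSO baseline means the compound binds.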 In short, it runs like this:
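Binding was measured by time-resolved fluorescence resonance energy transfer after a 2 h exposure of extracted human PXR protein without cells. Compounds were first tested at 25 uM in duplicate, with concentration series for actives; DMSO defined baseline.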
Regarding `Nc1cccc(N)c1`, the result was inactive.

`CC(=O)OCCC(C)C`: the molecule was called inactive.

As for `O=C(O)c1cc(N=Nc2ccc(S(=O)(=O)Nc3ccccn3)cc2)ccc1O`, the result was inactive.

Take `CN(C)c1ccc(Cc2ccc(N(C)C)cc2)cc1`: the molecule was called inactive.

Take `NC(=O)NO`: the outcome was inactive.

A further assay deals with guinea pig Sigma Receptor, Non-selective Binding, SIGMAR1 (gene 100135589) (UniProt Q60492). The experiment in a line: NVS_OR_gSIGMA_NonSelective: NovaScreen (NVS) Nuclear Receptor Binding Assay for guinea pig Sigma Receptor, Non-selective Binding (AID 2283367). In short, it runs like this: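 Guinea pig brain membranes, cell-free radioligand binding; read 1 h after dosing by filter-based scintillation counting. Loss of signal vs DMSO baseline taken as displacement. Primary screen single concentration 25 uM in duplicate; actives retested in concentration series.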
guinea pig Sigma Receptor, Non-selective Binding, SIGMAR1 (gene 100135589), sequence (Q60492 whole entry, looked up): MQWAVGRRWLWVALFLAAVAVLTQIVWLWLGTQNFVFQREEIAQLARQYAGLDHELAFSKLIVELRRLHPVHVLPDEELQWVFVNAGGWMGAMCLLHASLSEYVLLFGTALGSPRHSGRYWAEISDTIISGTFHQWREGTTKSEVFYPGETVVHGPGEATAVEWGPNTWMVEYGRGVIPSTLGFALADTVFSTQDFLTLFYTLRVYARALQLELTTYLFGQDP
As to `O=C(O)CCN(C1(C(=O)NO)CCCC1)S(=O)(=O)c1ccc(Oc2ccc(F)cc2)cc1`, the molecule was classed as inactive.

With `CC(C)CC(C)(O)C#CC(C)(O)CC(C)C` (centres undefined), the AC50 was 15 µM (active).

Take `Cc1ccc(C)c(O)c1`: the AC50 was 8.63 µM (active).

In the case of `Cc1[nH]cnc1C[C@H]1CCc2c(C)c3ccccc3n2C1=O`, the AC50 is 10 µM (active).

Take `CC(C)CCCCCCCOC(=O)CCCCC(=O)OCCCCCCCC(C)C`: the outcome was inactive.

For `O=C(O)CC(O)C(=O)O` (centres undefined), the concentration at half-maximal activity (AC50) was 14.8 µM (active).

As to `CN(C)c1ccc(Cc2ccc(N(C)C)cc2)cc1`, the AC50 was 5.19 µM (active).

`CCN(C(=O)c1cc(C)cc(OC[C@H](C)Nc2ccncc2)c1)C(C)C`: the AC50 is 6.22 µM (active).

A further assay deals with guinea pig Dopamine Transporter (DAT), gene 100714898. The assay can be described thus: NVS_TR_gDAT: NovaScreen (NVS) Transporter Assay for guinea pig Dopamine Transporter (DAT) (AID 2283369).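 Further: active compounds lower bound radioligand signal relative to DMSO.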 In short, it runs like this:
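Test chemicals were incubated 2 h with guinea pig striatal membranes and a radioligand; bound label was separated by filtration and counted. Screening ran at 25 uM, followed by concentration-response testing to a 50 uM maximum.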
On to `Cc1[nH]cnc1C[C@H]1CCc2c(C)c3ccccc3n2C1=O`, for which the AC50 is 12.7 µM (active).

For `CC(=O)OCCC(C)C`, the call was inactive.

With `O=C(O)CC(O)C(=O)O` (centres undefined), the AC50 is 5.6 µM (active).

With `CCOC(=O)c1ccc(C2CCC(NC[C@H](O)COc3ccc(O)c(NS(C)(=O)=O)c3)CC2)cc1` (some centres undefined), the AC50 was 8.87 µM (active).

In the case of `O=C(OC[C@H]1O[C@@H](OC(=O)c2cc(O)c(O)c(OC(=O)c3cc(O)c(O)c(O)c3)c2)[C@H](OC(=O)c2cc(O)c(O)c(OC(=O)c3cc(O)c(O)c(O)c3)c2)[C@@H](OC(=O)c2cc(O)c(O)c(OC(=O)c3cc(O)c(O)c(O)c3)c2)[C@@H]1OC(=O)c1cc(O)c(O)c(OC(=O)c2cc(O)c(O)c(O)c2)c1)c1cc(O)c(O)c(OC(=O)c2cc(O)c(O)c(O)c2)c1`, the outcome was inactive.

With `CCc1cc(SCc2sc(-c3ccc(C(F)(F)F)cc3)nc2CN2CCN(c3ccc(OC)cc3)CC2)ccc1OCC(=O)O`, the AC50 is 15.2 µM (active).

For the molecule `Nc1ccc(Nc2ccccc2)cc1`, the AC50 was 25 µM (active).

The target of another assay is Peroxisome proliferator-activated receptor gamma (Homo sapiens) (UniProt P37231). The assay can be described thus: NVS_NR_hPPARg: NovaScreen (NVS) Nuclear Receptor Binding Assay for human Peroxisome Proliferator-activated Receptor gamma (PPARg) (AID 2283370). In short, it runs like this:
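Fluorescence polarization measures competitive binding to extracted PPARg in a cell-free format. Reading is taken at 2 h; activity is signal loss relative to DMSO. Screening at 25 uM in duplicate preceded confirmatory dose series.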
Regarding `COc1ccc(/C=C/S(=O)(=O)NC(=O)c2ccc(C)cc2Cl)cc1`, the AC50 is 41.3 µM (active).

`CC(C)(O)c1coc(S(=O)(=O)NC(=O)Nc2c3c(cc4c2CCC4)CCC3)c1`: the molecule was called inactive.

As for `CCOC(=O)c1ccc(C2CCC(NC[C@H](O)COc3ccc(O)c(NS(C)(=O)=O)c3)CC2)cc1` (some centres undefined), the result was inactive.

Turning to `CC(C)=CCC/C(C)=C/CO`, the molecule was called inactive.

Take `CNCc1ccc(NC(=O)c2c[nH]c3c2C(=O)CCC3)cc1`: the concentration at half-maximal activity (AC50) is 5.18 µM (active).

Take `Cc1c(-c2cccnc2)c2ccccc2n1CCCCC(=O)O`: the molecule was called inactive.

Take `O=C(O)c1cc(N=Nc2ccc(S(=O)(=O)Nc3ccccn3)cc2)ccc1O`: the outcome was inactive.

In the case of `Clc1nc(Cl)c(Cl)c(Cl)c1Cl`, the call was inactive.

Regarding `CCc1cc(SCc2sc(-c3ccc(C(F)(F)F)cc3)nc2CN2CCN(c3ccc(OC)cc3)CC2)ccc1OCC(=O)O`, the AC50 was 7.42 µM (active).

As for `CCN(C(=O)c1cc(C)cc(OC[C@H](C)Nc2ccncc2)c1)C(C)C`, the outcome was inactive.
